Laboratory results: PubChem BioAssay
The source made the active and inactive calls.

Key:
[1] = system: Plasmodium falciparum Sir2 (PF13_0152, Sir2A); assay: pfSir2 binders on small-molecule microarrays, primary screen, biochemical, small-molecule microarray, 635 nm fluorescence (AID 1098); settings: small-molecule microarray binding, fluorescence 635 nm; higher = more signal;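 note: score merges spot fluorescence intensity with its signal-to-noise ratio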
[2] = small-molecule microarray binders of probe aDKK1, primary screen, biochemical, biotinylated probe, 635/667 nm fluorescence (AID 1099); settings: higher = more signal;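 note: score merges 667nm spot fluorescence with signal to noise across triplicate slides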
[3] = small-molecule microarray binders of probe aCHRDL2, primary screen, biochemical, biotinylated probe, 635/667 nm fluorescence (AID 1100); settings: higher = more signal
[4] = splicing luciferase reporter signal modulators, primary screen, spliceosome inhibition project, cell-based, HEK293, splice +/- reporter (AID 1101); settings: luminescence, 24 h, higher = more signal, called active from +8 up or from −8 down;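 note: HEK293 cells carrying a splicing-competent luciferase reporter gene; test concentration not given here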
[5] = molecular target: Fibroblast growth factor 10 (Homo sapiens) (UniProt O15520); assay: FGF10 binders on small-molecule microarrays, primary screen, biochemical, small-molecule microarray, 635 nm fluorescence (AID 1102); settings: FGF10 binding, fluorescence 635 nm, higher = more signal
Fibroblast growth factor 10 (Homo sapiens), sequence (O15520 whole entry, looked up): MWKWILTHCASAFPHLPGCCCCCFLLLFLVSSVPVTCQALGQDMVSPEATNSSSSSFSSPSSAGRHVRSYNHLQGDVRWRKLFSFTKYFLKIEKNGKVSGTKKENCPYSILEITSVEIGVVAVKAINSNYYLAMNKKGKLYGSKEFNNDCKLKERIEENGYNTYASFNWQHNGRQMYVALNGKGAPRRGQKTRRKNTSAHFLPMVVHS

[6] = system: glycogen synthase kinase-3 (GSK3A per assay name; protocol says GSK3B); assay: GSK3 binders on small-molecule microarrays, primary screen, biochemical, small-molecule microarray, 635 nm fluorescence, GSK3A (AID 1103); settings: small-molecule microarray binding, fluorescence 635 nm; higher = more signal; note: the record names both GSK3A and GSK3B
[7] = molecular target: Epidermal growth factor receptor (Homo sapiens) (UniProt P00533); assay: EGFR binders on small-molecule microarrays, primary screen, biochemical, small-molecule microarray, 635 nm fluorescence (AID 1104); settings: EGFR binding, higher = more signal;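 note: score merges 667 nm emission intensity with spot signal to noise over triplicate slides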
Epidermal growth factor receptor (Homo sapiens), sequence (P00533 whole entry, looked up): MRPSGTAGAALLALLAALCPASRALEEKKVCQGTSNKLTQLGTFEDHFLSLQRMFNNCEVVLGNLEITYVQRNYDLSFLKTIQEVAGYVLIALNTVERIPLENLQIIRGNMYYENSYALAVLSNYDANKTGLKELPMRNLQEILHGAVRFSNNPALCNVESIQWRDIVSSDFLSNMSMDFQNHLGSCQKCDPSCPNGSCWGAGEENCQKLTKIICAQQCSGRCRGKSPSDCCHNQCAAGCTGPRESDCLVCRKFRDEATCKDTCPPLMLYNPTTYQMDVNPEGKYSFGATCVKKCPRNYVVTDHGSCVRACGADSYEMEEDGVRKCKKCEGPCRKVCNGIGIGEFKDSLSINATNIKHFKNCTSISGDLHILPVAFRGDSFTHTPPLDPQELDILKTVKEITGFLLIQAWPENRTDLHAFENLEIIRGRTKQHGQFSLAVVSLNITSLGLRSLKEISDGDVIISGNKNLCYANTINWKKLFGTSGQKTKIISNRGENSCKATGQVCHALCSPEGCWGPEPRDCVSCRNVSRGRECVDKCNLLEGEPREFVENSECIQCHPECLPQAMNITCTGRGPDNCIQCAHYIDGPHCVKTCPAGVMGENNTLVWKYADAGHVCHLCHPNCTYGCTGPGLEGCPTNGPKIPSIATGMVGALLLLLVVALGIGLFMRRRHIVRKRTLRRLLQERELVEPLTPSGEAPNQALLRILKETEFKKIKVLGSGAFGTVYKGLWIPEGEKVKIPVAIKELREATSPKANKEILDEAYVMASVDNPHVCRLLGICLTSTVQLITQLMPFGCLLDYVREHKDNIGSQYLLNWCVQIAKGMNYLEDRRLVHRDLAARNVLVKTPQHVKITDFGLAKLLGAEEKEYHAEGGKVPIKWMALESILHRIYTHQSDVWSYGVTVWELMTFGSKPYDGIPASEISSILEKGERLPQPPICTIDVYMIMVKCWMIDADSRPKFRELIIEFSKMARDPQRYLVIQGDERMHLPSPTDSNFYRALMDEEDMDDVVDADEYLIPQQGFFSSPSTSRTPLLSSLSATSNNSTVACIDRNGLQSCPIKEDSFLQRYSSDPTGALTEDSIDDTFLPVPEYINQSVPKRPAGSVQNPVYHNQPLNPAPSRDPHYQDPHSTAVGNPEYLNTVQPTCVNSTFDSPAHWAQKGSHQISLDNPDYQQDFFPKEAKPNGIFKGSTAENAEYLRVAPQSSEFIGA

[8] = molecular target: Follistatin-related protein 3 (Homo sapiens) (UniProt O95633); assay: FSTL3 binders on small-molecule microarrays, primary screen, biochemical, small-molecule microarray, 635 nm fluorescence (AID 1105); settings: FSTL3 binding, higher = more signal;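 note: score merges emission near 667 nm and signal to noise per printed spot across three slides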
Follistatin-related protein 3 (Homo sapiens), sequence (O95633 whole entry, looked up): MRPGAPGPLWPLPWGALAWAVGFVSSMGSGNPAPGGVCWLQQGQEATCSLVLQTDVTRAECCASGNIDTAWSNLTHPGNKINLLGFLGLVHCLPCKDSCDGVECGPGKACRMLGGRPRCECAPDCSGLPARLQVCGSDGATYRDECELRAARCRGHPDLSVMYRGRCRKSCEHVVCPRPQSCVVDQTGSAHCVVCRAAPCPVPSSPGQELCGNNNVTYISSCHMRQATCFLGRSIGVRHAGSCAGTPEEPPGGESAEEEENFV

[9] = molecular target: Dickkopf-related protein 1 (Homo sapiens) (UniProt O94907); assay: DKK1 binders on small-molecule microarrays, primary screen, biochemical, small-molecule microarray, 635 nm fluorescence scan (AID 1106); settings: DKK1 binding, higher = more signal;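 note: score merges emission near 667 nm with signal to noise over three replicate slides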
Dickkopf-related protein 1 (Homo sapiens), sequence (O94907 whole entry, looked up): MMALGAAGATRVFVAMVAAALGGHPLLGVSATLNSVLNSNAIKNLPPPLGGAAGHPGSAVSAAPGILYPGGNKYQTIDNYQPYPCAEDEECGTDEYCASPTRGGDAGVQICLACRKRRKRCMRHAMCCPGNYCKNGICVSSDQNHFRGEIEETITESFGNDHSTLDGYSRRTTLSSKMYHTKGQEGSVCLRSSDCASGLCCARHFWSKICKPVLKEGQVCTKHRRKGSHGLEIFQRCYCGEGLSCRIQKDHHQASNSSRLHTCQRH

[10] = system: Inhibin beta A chain (activin A); assay: INHBA (activin A) binders on microarrays, primary screen, biochemical, small-molecule microarray, 635 nm fluorescence scan (AID 1107); settings: small-molecule microarray binding, higher = more signal;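 note: mouse activin A protein probed at 4.33 µg/mL on printed slides; score merges bound-protein fluorescence near 667 nm with spot signal-to-noise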
[11] = system: Human papillomavirus type 1a protein E7 (residues 44-93); assay: HPV1a E7 fragment binders on microarrays, primary screen, biochemical, small-molecule microarray, residues 44-93, 635 nm fluorescence (AID 1108); settings: small-molecule microarray binding, fluorescence 635 nm; higher = more signal;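 note: E7 fragment applied at 1 µg/mL in TBST for 1 h at 4 C; score combines spot fluorescence with its signal to noise ratio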
[12] = modulators of HCV replicon luciferase signal, primary screen, HCV replication inhibitor project, Huh7 cells, luciferase reporter (AID 1109); settings: 48 h, higher = more signal;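 note: huh7 hepatoma cells harbouring a luciferase neomycin HCV replicon reporter; luciferase luminescence as measure of HCV replicon replication; test concentration not given here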
[13] = molecular target: Left-right determination factor 2 (Homo sapiens) (UniProt O00292); assay: LEFTY2 binders on small-molecule microarrays, primary screen, biochemical, small-molecule microarray, 635 nm fluorescence scan (AID 1110); settings: LEFTY2 binding, higher = more signal
Left-right determination factor 2 (Homo sapiens), sequence (O00292 whole entry, looked up): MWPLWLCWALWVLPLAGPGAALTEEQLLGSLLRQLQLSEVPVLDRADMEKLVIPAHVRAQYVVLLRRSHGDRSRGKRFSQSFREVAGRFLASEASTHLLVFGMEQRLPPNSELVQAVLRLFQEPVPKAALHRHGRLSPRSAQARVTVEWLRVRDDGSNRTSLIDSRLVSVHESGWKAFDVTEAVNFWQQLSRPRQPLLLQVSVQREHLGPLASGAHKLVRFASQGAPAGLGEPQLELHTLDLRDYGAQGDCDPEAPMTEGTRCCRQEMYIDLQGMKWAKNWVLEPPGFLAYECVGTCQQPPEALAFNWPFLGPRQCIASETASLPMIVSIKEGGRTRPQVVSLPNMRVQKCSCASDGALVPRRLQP

[14] = molecular target: Calmodulin-1 (Homo sapiens) (UniProt P0DP23); assay: CALM1 binders on microarrays, EGTA buffer, profiling panel, biochemical, small-molecule microarray, Cy5-labelled CALM1 (AID 1111); settings: Cy5-CALM1 binding fluorescence, higher = more signal;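 note: labelled calmodulin applied in Tris saline Tween buffer holding calcium plus EGTA and DTT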
[15] = molecular target: Calmodulin-1 (Homo sapiens) (UniProt P0DP23); assay: calcium-bound CALM1 binders on microarrays, profiling panel, artefact control for SMM control-protein annotation, biochemical, small-molecule microarray, Cy5-labelled CALM1, plus calcium (AID 1112); settings: Cy5-CALM1 binding fluorescence, higher = more signal;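 note: score merges spot fluorescence with signal to noise from triplicate slides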
[16] = small-molecule microarray binders of probe aWnt5a, primary screen, biochemical, biotinylated probe, 635/667 nm fluorescence (AID 1113); settings: higher = more signal;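 note: score merges 667 nm fluorescence intensity with signal-to-noise per printed feature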
[17] = small-molecule microarray binders of probe aShh, primary screen, biochemical, biotinylated probe, 635/667 nm fluorescence (AID 1114); settings: higher = more signal;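 note: probe is biotin-labelled aShh protein from a stem cell growth factor screen; measures binding of labelled protein to compounds printed on the slide; score merges feature fluorescence at 667 nm with signal-to-noise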
[18] = small-molecule microarray binders of probe aNog, primary screen, biochemical, biotinylated probe, 635/667 nm fluorescence (AID 1115); settings: higher = more signal;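 note: probe is biotinylated aNog protein used at 0.15 µg/mL for 1 h at 4 C; z-score combines 667 nm fluorescence of each spot with its signal to noise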
[19] = molecular target: Torsin-1A-interacting protein 1 (Homo sapiens) (UniProt Q5JTV8); assay: LAP1 binders from COS7 cell lysate, primary screen, small-molecule microarray, 635/667 nm fluorescence (AID 1116); settings: COS7-hLAP1 lysate binding, 635 nm fluorescence, higher = more signal
Torsin-1A-interacting protein 1 (Homo sapiens), sequence (Q5JTV8 whole entry, looked up): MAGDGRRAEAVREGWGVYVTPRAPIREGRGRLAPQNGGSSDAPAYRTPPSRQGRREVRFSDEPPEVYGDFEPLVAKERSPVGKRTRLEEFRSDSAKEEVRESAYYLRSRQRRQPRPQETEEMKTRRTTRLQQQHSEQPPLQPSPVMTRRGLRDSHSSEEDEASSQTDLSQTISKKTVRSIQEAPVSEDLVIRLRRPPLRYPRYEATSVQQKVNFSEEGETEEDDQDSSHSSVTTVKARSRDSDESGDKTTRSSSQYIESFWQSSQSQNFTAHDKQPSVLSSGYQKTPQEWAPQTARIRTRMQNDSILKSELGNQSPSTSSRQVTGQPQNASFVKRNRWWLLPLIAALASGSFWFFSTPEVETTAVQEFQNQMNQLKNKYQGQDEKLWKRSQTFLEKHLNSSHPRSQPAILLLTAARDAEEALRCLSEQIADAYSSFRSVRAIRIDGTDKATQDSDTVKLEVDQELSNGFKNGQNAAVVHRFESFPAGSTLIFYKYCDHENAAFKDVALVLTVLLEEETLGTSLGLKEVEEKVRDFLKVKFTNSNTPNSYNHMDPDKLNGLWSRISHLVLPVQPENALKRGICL

[20] = molecular target: Alpha-bungarotoxin (Bungarus multicinctus) (UniProt P60615); assay: alpha-bungarotoxin binders on microarray, profiling panel, artefact control for SMM control protein annotation, biochemical, small-molecule microarray, Alexa647 label, 635/667 nm fluorescence (AID 1117); settings: alpha-BTX-A647 binding fluorescence, higher = more signal
Alpha-bungarotoxin (Bungarus multicinctus), sequence (P60615 whole entry, looked up): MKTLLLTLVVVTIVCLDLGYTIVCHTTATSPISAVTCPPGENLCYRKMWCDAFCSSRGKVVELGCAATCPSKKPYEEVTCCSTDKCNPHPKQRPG

Row | Structure (SMILES) | composite z-score [1] | composite z-score [2] | composite z-score [3] | z-score [4] | composite z-score [5] | composite z-score [6] | composite z-score [7] | composite z-score [8] | composite z-score [9] | composite z-score [10] | composite z-score [11] | z-score [12] | composite z-score [13] | composite z-score [14] | composite z-score [15] | composite z-score [16] | composite z-score [17] | composite z-score [18] | composite z-score [19] | composite z-score [20]
1 | O=C1[C@H]2[C@H]3[C@H](O)[C@H](O)CC(=NOC[C@@H](O)COCc4ccco4)[C@@H]3CC[C@H]2C(=O)N1Cc1ccc2c(c1)OCO2 | 0.867 | -0.387 | -1.42 | -0.119 (inactive) | -0.454 | 1.3 | 1.15 | 0.9 | 1.47 | 0.506 | -0.772 | 0.0878 | 1.44 | -0.982 | -2.03 | -0.172 | -0.123 | -0.34 | 0.0886 | 0.0167
2 | C[C@@H](c1ccccc1)N1C(=O)[C@H]2[C@H]3[C@H](O)[C@H](O)CC(=NNC(=O)OCc4ccccc4)[C@@H]3CC[C@H]2C1=O | 0.404 | -0.657 | -1.57 | 0.574 (inactive) | -0.0948 | 1.25 | 0.845 | 1.5 | 1.94 | 1.56 | -0.347 | -1.01 | 1.17 | -1.16 | -1.94 | -0.158 | 0.0062 | -0.545 | -0.043 | -0.716
3 | O=C1[C@H]2[C@H]3[C@H](O)[C@H](O)CC(=NOCc4ccccc4)[C@@H]3CC[C@H]2C(=O)N1c1cccc(Oc2ccccc2)c1 | 1.03 | -0.173 | -0.186 | -0.055 (inactive) | 0.485 | 0.38 | 0.201 | 0.48 | 0.0072 | -0.202 | 1.32 | 0.0134 | -0.0065 | -0.0299 | -0.699 | -0.096 | 0.0639 | 0.0051 | 0.902 | 0.626
4 | CC(C)=NOC(C)CN1CCCCc2nc(C)c(C)cc21 (stereo not given) | 0.284 | -0.261 | -0.331 | 0.19 (inactive) | 0.151 | 0.0285 | 0.468 | 0.473 | 0.619 | 1.04 | 0.103 | -0.594 | 0.576 | -0.254 | -0.66 | -0.113 | -0.0769 | -0.198 | 0.605 | -0.265
5 | COC(=O)[C@H](C)NC(=O)CCC1CC(OC(=O)NCc2cccc3ccccc23)CC2(CCCC(COC(=O)NCc3ccccc3)O2)O1 (stereo not given in full) | 0.537 | -0.132 | -0.459 | -0.829 (inactive) | 0.625 | 1.04 | 0.445 | 0.918 | 0.667 | -0.0949 | 1.15 | -0.922 | 0.648 | 0.426 | -0.543 | -0.0721 | -0.206 | -0.495 | 0.177 | 0.389
6 | CC(C)[C@@H](OCc1ccccc1)[C@H](C)C=NO[C@H](C)c1cn([C@@H]2COC[C@H]2O)nn1 | 0.385 | -0.492 | -0.511 | 0.0201 (inactive) | 0.457 | 1.08 | 0.556 | 0.448 | 0.0939 | -1.31 | 1.27 | -1.16 | 0.542 | -0.219 | -0.407 | -0.0832 | -0.206 | -0.198 | 0.296 | 0.586
7 | COCOc1ccc(Br)cc1C(=O)C=Cc1ccc2c(c1)OCO2 | -0.0162 | -0.304 | -0.662 | -0.838 (inactive) | 0.59 | -0.207 | 0.524 | 0.679 | 0.665 | 1.22 | -0.478 | -3.81 | 0.489 | -0.978 | -1.25 | -0.0721 | -0.2 | 0.0689 | 0.0258 | 0.075
8 | COC(=O)[C@H](Cc1ccccc1)NC(=O)[C@@H](C)CO | -0.535 | 0.629 | 0.389 | -1.36 (inactive) | 0.477 | 0.0595 | 0.651 | 1.03 | 0.671 | 1.1 | -0.0054 | -0.499 | 0.597 | -0.597 | -0.32 | -0.034 | 0.214 | 0.376 | 0.763 | 0.0296
9 | CC(CCN1CCCCc2nc(C)c(C)cc21)=NOC[C@@H](O)[C@H]1O[C@@H]2OC(C)(C)O[C@@H]2[C@H]1O | 0.577 | -0.32 | -1.02 | 0.595 (inactive) | 0.313 | 0.397 | 0.774 | 0.718 | 0.874 | -0.0196 | -0.902 | 0.0388 | 1.39 | -0.554 | -1.3 | -0.124 | -0.0626 | 0.0254 | -0.219 | 0.969
10 | CCOC(=O)[C@H](CC(C)C)NC(=O)CCC1CC(OC(=O)NCc2ccc3c(c2)OCO3)CC2(CCCC(COC(=O)NCCOC)O2)O1 (stereo not given in full) | 0.622 | -0.27 | -0.261 | -0.191 (inactive) | 0.495 | 0.627 | 0.184 | 0.864 | 0.336 | 0.637 | 0.522 | -0.322 | 0.249 | 0.221 | -0.491 | -0.0792 | -0.2 | -0.0615 | 0.956 | 1.05
11 | CC(C)=NOC[C@@H](O)[C@H]1O[C@@H]2OC(C)(C)O[C@@H]2[C@H]1O | 0.231 | -0.0464 | -0.364 | 0.211 (inactive) | 0.392 | 0.892 | 0.487 | 0.434 | 0.58 | 0.5 | 0.855 | 0.674 | 0.989 | 0.0985 | -0.29 | 0.163 | 0.0952 | -0.191 | 0.243 | 0.154
